The source of these data is the supplement of paper PMC10338343.

± gives the standard deviation.

Assay [1] relates to MILI (PIWIL2) piRISC loaded with L1MC piRNA (26 nt). Nature of the assay: pre-steady-state target cleavage rate (min^-1); guide: L1MC piRNA 5'p-UAACUAAAUACUAUGCAAGCUGUAGG; higher = faster piRNA-guided slicing of the target. The essentials:
(§1)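 Active affinity-purified piRISC carrying one synthetic guide (1 nM) was mixed with a transcribed, DNA-blocked target RNA library […] in HEPES–potassium acetate buffer at 33 °C for 0–8 or 0–960 min, with or without 500 nM GTSF1 partner protein. Uncleaved targets were then sequenced and normalised to depth and to weakly complementary targets. Three trials were pooled, and k3 was capped at 0.0001 min^-1. A burst-and-steady-state fit was applied to obtain the pre-steady-state cleavage rate.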

For assay [2], the system named is EfPiwi piRISC loaded with L1MC piRNA (26 nt). Nature of the assay: pre-steady-state target cleavage rate (min^-1); auxiliary factor: 500 nM Ephydatia muelleri Gtsf1; guide: L1MC piRNA 5'p-UAACUAAAUACUAUGCAAGCUGUAGG; MIWI and MILI are mouse PIWI proteins and EfPiwi is from a freshwater sponge; tags in brackets are library labels; higher = faster piRNA-guided slicing of the target. The procedure, abridged: as §1
The mark [3] stands for this setting: auxiliary factor: 500 nM mouse GTSF1.

Turning to UCCUGGAACAGCUUGCAUACUAUUAAGUUA, the “pre-steady-state target cleavage rate” value in assay [1] (setting [3]) was 0.0333 ± 0.012; in assay [2], 0.00246 ± 0.0024.
For UCCUGCUACAGCUUGCAUAGCAUUUAGUUA, the results for the “pre-steady-state target cleavage rate” value in assay [1] (setting [3]) and in assay [2] were 0.141 ± 0.022 and 0.00521 ± 0.0016, respectively.
Consider UCCUGCUACAGCUUGCAAAGUAUUUACAAA, for which the “pre-steady-state target cleavage rate” value in assay [1] (setting [3]) is 0.0731 ± 0.018; in assay [2] it was 0.00394 ± 0.0025.
The corresponding values for UCCUGGAUCAGCUUGCAUAGUAUUUUCAUA are 0.0451 ± 0.011 and 0.00263 ± 0.0022.
The corresponding values for UCCUGGUACACCUUGCAUAGUAUUAAGUUA are 0.218 ± 0.066 and 0.00356 ± 0.0032.
For the sequence UCCUCCUACACCUUGCAUAGUAUUUAGAAA, the “pre-steady-state target cleavage rate” value in assay [1] (setting [3]) came out at 0.226 ± 0.05; in assay [2], 0.00377 ± 0.0021.
Consider UCCUCCUACAGCAUGCAUAGUAUUUAGAAA, for which the results for the “pre-steady-state target cleavage rate” value in assay [1] (setting [3]) and in assay [2] were 0.211 ± 0.03 and 0.00473 ± 0.002, respectively.
The corresponding values for UCCUCCUACACCUUGCAUAGUAUUUUGUUA are 0.101 ± 0.026 and 0.00451 ± 0.0027.
The matching figures for UCCUCCUACAGCUUGCAUAGUAUUUUGAUA: 0.112 ± 0.024 and 0.0044 ± 0.0029.
The matching figures for UCCUGGAUGUGCUUGCAUAAUAUUUAGUUA: 0.158 ± 0.018 and 0.00327 ± 0.0027.
As to UCCUGGUACAGCUUGCAUAGUAUUGAGUUA, the “pre-steady-state target cleavage rate” value in assay [1] (setting [3]) was 0.155 ± 0.032; in assay [2], 0.00418 ± 0.0024.
For UCCUGGAUGUCCUUGCAUAGUAUUUAGUCA, the “pre-steady-state target cleavage rate” value in assay [1] (setting [3]) is 0.0898 ± 0.017; in assay [2], 0.00415 ± 0.004.
The matching figures for UCCUCCUACAGCUUGCAUAGAAUUUAGAAA: 0.0449 ± 0.015 and 0.00385 ± 0.0019.
The corresponding values for UCCUCCUACAGCUUGCAUAGUAUUUGUUA are 0.203 ± 0.04 and 0.00561 ± 0.0026.
Turning to UCCUCCUACAGCUUGCUUAGUAUUUUCAAA, the results for the “pre-steady-state target cleavage rate” value in assay [1] (setting [3]) and in assay [2] were 0.0605 ± 0.014 and 0.00322 ± 0.003, respectively.
The corresponding values for UCCUCCUACAGCUUGCAUAGUAUUAAGAUA are 0.125 ± 0.032 and 0.00411 ± 0.0022.
The corresponding values for UCCUGCUACAGCAUGCAUAGUAUUUACUUA are 0.261 ± 0.041 and 0.0037 ± 0.0024.
The matching figures for UCCUGGAACAGCUUGCAUAGUAAAUAGAAA: 0.0493 ± 0.016 and 0.00337 ± 0.0028.
For the sequence UCCUGGAUCAGCUAGCAUAGUAUUUAGAAA, the entries for the “pre-steady-state target cleavage rate” value in assay [1] (setting [3]) and in assay [2] were 0.139 ± 0.016 and 0.0036 ± 0.0022, respectively.
The corresponding values for UCCUCCUACAGCUUGCAUAGUUAUUAGUUA are 0.0492 ± 0.015 and 0.0094 ± 0.0036.
The matching figures for UCCUGGAACAGCAUCCAUAGUAUUUAGUUA: 0.195 ± 0.045 and 0.0025 ± 0.0021.
The corresponding values for UCCUGGUACUGCUUGCAUAGUAUUUAGAAA are 0.0143 ± 0.0067 and 0.00409 ± 0.0019.
As to UCCUGGAUGUCCUUGCAUAGUAUUAUAGUUA, the “pre-steady-state target cleavage rate” value came out at 0.122 ± 0.019 in assay [1] (setting [3]) and 0.00424 ± 0.0041 in assay [2].
The matching figures for UCCUCCUAGAGCUUGCAUAGUAUUAAGUUA: 0.279 ± 0.035 and 0.00604 ± 0.0026.
As for UCCUCCUACAGCUUCGAUAGUAUUUAGUAA, the “pre-steady-state target cleavage rate” value in assay [1] (setting [3]) was determined as 0.217 ± 0.02; in assay [2] it was 0.00413 ± 0.0021.
The matching figures for UCCUGCUACAGCUUGCAAAGUAUAUAGUUA: 0.0886 ± 0.016 and 0.00379 ± 0.0026.
The matching figures for UCCUGGUACUGCUUGCAUAGUAUUUAGAUA: 0.0302 ± 0.014 and 0.00378 ± 0.0019.
The matching figures for UCCUGGAUCUGCUUCCAUAGUAUUUAGUUA: 0.0239 ± 0.0067 and 0.00326 ± 0.0022.
With UCCUGGAACAGCUUGCAUAGUAUAUAGAAA, the “pre-steady-state target cleavage rate” value in assay [1] (setting [3]) was 0.0917 ± 0.026; in assay [2] it was 0.00685 ± 0.0044.
On to UCCUCCUACAGCUUGCAUAGUUAAUAGUUA, for which the “pre-steady-state target cleavage rate” value in assay [1] (setting [3]) was 0.0685 ± 0.022; in assay [2], 0.00703 ± 0.0035.
The matching figures for UCCUCCUACAGCUUGCAUAGUAUUUACAUA: 0.177 ± 0.041 and 0.00441 ± 0.0028.
Take UCCUGCUACAGCUUGCAUAGUAUUAUCUUA: the “pre-steady-state target cleavage rate” value in assay [1] (setting [3]) is 0.16 ± 0.035; in assay [2] it was 0.00653 ± 0.0042.
The matching figures for UCCUGCUACACCUUGCAUAGUAUUAAGUUA: 0.178 ± 0.034 and 0.00618 ± 0.0036.
On to UCCUCCUACAGCUUGCAUAGAAUUUAGAUA, for which the “pre-steady-state target cleavage rate” value amounted to 0.0558 ± 0.014 in assay [1] (setting [3]) and 0.00317 ± 0.0015 in assay [2].
On to UCCUCCUACAGCUUGCAUAGUAAUAAGUUA, for which the “pre-steady-state target cleavage rate” value in assay [1] (setting [3]) was 0.129 ± 0.021; in assay [2], 0.0073 ± 0.004.
The matching figures for UCCUGCUACAGCUUGCAUAGUAUUUCGUUA: 0.132 ± 0.033 and 0.00379 ± 0.0018.
The matching figures for UCCUGCUACAGCUUGCAUAGUAUUAUCUAA: 0.0551 ± 0.014 and 0.00395 ± 0.0027.
For UCCUGGUACAGCUUGCAUAGUAAUUAGAUA, the “pre-steady-state target cleavage rate” value in assay [1] (auxiliary factor: none (no GTSF1)) is 0.00338 ± 0.0033; in assay [2] it was 0.00477 ± 0.0031.
On to UCCUGGAUGAGCUUGCAUAGUAUUUACAAA, for which the “pre-steady-state target cleavage rate” value in assay [1] (setting [3]) amounted to 0.0638 ± 0.018; in assay [2] it was 0.00416 ± 0.0028.
The corresponding values for UCCUCCUACAGCUUGCAUAGUAUUAGUUA are 0.273 ± 0.024 and 0.00402 ± 0.0027.
For UCCUGGUACAGCUUGCAUACUAUUUAGAAA, the entries for the “pre-steady-state target cleavage rate” value in assay [1] (setting [3]) and in assay [2] were 0.0227 ± 0.011 and 0.00236 ± 0.0018, respectively.
Take UCCUGGAUCAGCUUGCAUUGUAUUUAGAAA: the “pre-steady-state target cleavage rate” value in assay [1] (setting [3]) turned out to be 0.0362 ± 0.013; in assay [2], 0.00264 ± 0.0021.
The matching figures for UCCUCCUACAGCUUGCAUAGUAUUUAGUGUA: 0.158 ± 0.027 and 0.00735 ± 0.0033.
Take UCCUGCUACAGCUUGCAUAGUAUAAAGAAA: the figures for the “pre-steady-state target cleavage rate” value in assay [1] (setting [3]) and in assay [2] were 0.0621 ± 0.021 and 0.00337 ± 0.0023, respectively.
For the sequence UCCUGCUUGAGCUUGCAUAGUAUUUACAAA, the results for the “pre-steady-state target cleavage rate” value in assay [1] (setting [3]) and in assay [2] were 0.0564 ± 0.017 and 0.00279 ± 0.0023, respectively.
The matching figures for UCCUGGUACACCUUGCAUAGUAUUUAGAAA: 0.13 ± 0.043 and 0.0037 ± 0.0035.
For UCCUCCUACAGCAUCCAUAGUAUUUAGUUA, the “pre-steady-state target cleavage rate” value in assay [1] (setting [3]) stood at 0.175 ± 0.042; in assay [2], 0.00359 ± 0.0017.
The corresponding values for UCCUGCUAGAGCUUGCAUAGUUUUUAGUUA are 0.0598 ± 0.012 and 0.00419 ± 0.0013.
The corresponding values for UCCUCCUAGUGCUUGCAUAGUAUUUAGUAA are 0.114 ± 0.019 and 0.00468 ± 0.002.
The matching figures for UCCUGGAUGAGCUUGCAUAGCAUUUAGUUA: 0.0853 ± 0.016 and 0.0029 ± 0.0019.
On to UCCUGGAUCAGCUUGCAUAGUAUUUUGAAA, for which the “pre-steady-state target cleavage rate” value stood at 0.108 ± 0.027 in assay [1] (setting [3]) and 0.00318 ± 0.0016 in assay [2].
As for UCCUGGUACAGCUUGCAAAGUAUUUAGAUA, the “pre-steady-state target cleavage rate” value turned out to be 0.118 ± 0.021 in assay [1] (setting [3]) and 0.00431 ± 0.0026 in assay [2].
For UCCUCCUACAGCUUGCAUAGUAUUAACAAA, the “pre-steady-state target cleavage rate” value in assay [1] (setting [3]) is 0.11 ± 0.023; in assay [2] it was 0.00454 ± 0.0033.
The matching figures for UCCUGCUACAGCUUGCAUAGAUUUUACAAA: 0.00852 ± 0.0044 and 0.00292 ± 0.0018.
For the sequence UCCUGGAACAGCUUGCUUAGUAUUUAGUAA, the “pre-steady-state target cleavage rate” value came out at 0.238 ± 0.022 in assay [1] (setting [3]) and 0.00393 ± 0.0022 in assay [2].
